Our source for the binding signal values is PMC12529666, “Dysregulation of AGO2-miRNA dynamics underlies the AGO2-associated Lessel–Kreienkamp syndrome”.

Common to all, as to assay: RNA Bind-n-Seq (nitrocellulose filter binding and sequencing); miR-122 guide loaded in AGO2; 60 min incubation; 30 mM Tris pH 8.0, 100 mM potassium acetate, 2 mM magnesium acetate, 0.5 mM TCEP, 0.005% NP-40, 0.01 mg/ml yeast tRNA; 3 nM AGO2-miR-122, 100 nM RNA library; 60; high values mean tight binding
What all share (conditions): protein: recombinant; tags: His6 (N-terminal, pFastBac HTA)

One assay addresses AGO2 L192P (Homo sapiens, UniProt Q9UKV8 1-859, L192P;S387D;S824A;S828D;S831D;S834A). Put shortly:
(§1)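 Fold enrichment is each target's read fraction divided by its read fraction in the input library. Sf9 insect cells expressed His-tagged AGO2 from baculovirus; the protein was loaded with a synthetic guide RNA and purified by Ni-NTA and a biotinylated capture oligo. The bound RNA was extracted, reverse-transcribed, barcode-amplified and sequenced on Illumina.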

A further assay has as its target AGO2 A367P (Homo sapiens, UniProt Q9UKV8 1-859, A367P;S387D;S824A;S828D;S831D;S834A). Put shortly:
as §1

Another assay addresses AGO2 T357M (Homo sapiens, UniProt Q9UKV8 1-859, T357M;S387D;S824A;S828D;S831D;S834A). Put shortly:
as §1

AGO2 L192P, sequence (Q9UKV8 whole entry L192P/S387D/S824A/S828D/S831D/S834A): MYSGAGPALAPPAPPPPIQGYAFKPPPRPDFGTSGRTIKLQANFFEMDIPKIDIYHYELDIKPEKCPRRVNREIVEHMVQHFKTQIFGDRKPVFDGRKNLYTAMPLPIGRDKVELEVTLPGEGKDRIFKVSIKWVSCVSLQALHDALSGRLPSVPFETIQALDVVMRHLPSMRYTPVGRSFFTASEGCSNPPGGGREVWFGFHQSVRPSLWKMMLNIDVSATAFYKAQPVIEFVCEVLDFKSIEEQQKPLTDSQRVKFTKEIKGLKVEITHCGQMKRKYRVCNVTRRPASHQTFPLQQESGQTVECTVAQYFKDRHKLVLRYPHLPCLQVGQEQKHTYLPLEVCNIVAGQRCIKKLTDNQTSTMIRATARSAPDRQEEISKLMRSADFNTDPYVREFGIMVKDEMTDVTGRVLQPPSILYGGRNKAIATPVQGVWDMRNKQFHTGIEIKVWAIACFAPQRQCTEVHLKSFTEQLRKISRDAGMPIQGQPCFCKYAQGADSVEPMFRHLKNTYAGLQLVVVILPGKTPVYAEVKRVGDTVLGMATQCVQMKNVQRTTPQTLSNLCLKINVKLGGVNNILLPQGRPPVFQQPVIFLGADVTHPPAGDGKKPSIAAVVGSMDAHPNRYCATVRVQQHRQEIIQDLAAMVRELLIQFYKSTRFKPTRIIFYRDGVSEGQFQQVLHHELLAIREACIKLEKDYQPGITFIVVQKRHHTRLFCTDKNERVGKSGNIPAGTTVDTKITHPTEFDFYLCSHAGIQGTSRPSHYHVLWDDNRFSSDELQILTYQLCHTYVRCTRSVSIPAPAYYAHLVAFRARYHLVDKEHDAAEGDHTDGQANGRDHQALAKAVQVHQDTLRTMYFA
AGO2 A367P, sequence (Q9UKV8 whole entry A367P/S387D/S824A/S828D/S831D/S834A): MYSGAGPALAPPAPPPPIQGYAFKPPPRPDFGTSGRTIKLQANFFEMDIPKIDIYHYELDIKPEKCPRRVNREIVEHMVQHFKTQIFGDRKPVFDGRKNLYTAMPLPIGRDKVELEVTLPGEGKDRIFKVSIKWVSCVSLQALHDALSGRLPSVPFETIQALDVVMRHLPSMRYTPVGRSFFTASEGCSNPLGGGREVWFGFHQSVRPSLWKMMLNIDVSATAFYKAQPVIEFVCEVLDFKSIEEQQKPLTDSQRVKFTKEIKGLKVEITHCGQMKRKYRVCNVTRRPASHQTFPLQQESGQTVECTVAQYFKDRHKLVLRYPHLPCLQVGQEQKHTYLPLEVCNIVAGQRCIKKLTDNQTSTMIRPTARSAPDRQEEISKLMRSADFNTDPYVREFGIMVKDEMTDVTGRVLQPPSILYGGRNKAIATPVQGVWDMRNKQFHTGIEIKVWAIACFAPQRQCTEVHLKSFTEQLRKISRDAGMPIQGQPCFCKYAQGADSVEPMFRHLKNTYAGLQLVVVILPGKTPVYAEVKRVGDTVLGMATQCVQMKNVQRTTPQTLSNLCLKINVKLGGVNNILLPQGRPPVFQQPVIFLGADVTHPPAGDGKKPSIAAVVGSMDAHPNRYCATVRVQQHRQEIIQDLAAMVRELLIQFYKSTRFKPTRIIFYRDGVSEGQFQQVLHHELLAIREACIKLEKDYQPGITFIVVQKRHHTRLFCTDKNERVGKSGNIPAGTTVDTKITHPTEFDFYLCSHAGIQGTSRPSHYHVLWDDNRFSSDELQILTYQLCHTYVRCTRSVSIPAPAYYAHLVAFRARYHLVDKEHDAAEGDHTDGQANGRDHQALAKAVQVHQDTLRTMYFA
AGO2 T357M, sequence (Q9UKV8 whole entry T357M/S387D/S824A/S828D/S831D/S834A): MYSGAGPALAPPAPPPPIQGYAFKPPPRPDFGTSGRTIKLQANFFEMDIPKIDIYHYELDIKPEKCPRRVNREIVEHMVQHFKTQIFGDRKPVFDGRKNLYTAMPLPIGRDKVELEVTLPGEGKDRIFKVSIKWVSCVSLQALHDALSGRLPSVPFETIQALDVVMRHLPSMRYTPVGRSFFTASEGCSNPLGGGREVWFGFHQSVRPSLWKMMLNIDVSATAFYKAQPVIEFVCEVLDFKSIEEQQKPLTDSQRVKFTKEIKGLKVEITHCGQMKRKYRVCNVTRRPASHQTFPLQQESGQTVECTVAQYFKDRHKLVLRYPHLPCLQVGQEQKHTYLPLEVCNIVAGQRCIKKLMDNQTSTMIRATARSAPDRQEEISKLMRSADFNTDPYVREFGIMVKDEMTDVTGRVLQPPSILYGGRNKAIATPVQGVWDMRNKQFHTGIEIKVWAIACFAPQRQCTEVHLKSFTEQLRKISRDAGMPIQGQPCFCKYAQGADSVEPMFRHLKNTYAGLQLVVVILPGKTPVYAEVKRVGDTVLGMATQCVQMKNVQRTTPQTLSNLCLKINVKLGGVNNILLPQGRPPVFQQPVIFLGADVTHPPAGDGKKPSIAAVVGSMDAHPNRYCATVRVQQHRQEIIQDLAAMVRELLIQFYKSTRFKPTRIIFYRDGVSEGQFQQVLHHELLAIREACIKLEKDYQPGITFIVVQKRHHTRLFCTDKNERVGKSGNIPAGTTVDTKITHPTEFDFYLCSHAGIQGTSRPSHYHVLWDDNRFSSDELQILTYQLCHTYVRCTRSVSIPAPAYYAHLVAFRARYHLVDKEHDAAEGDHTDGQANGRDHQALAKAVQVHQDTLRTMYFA

B1: ATATTCTG (ssRNA)
RNA 1: GAGUUCUACAGUCCGACGAUCCCAACAUAUUCUGCACCUGGAAUUCUCGGGUGCCAA
RNA 2: UGGAGUGUGACAAUGGUGUUUG
DNA 1: GATCGTCGGACTGTAGAACTC
DNA 2: TTGGCACCCGAGAATTCCA
modifications: constant regions annealed to DNA blockers; guide miR-122 5' phosphate
As for B1, the binding signal with AGO2 L192P is 0.389 fold enrichment over input; in the assay with AGO2 A367P, 0.137 fold enrichment over input; with AGO2 T357M, 0.54 fold enrichment over input.

B2: ATGTCCTG (ssRNA)
RNA 1: GAGUUCUACAGUCCGACGAUCCCAACAUGUCCUGCACCUGGAAUUCUCGGGUGCCAA
RNA 2: UGGAGUGUGACAAUGGUGUUUG
DNA 1: GATCGTCGGACTGTAGAACTC
DNA 2: TTGGCACCCGAGAATTCCA
modifications: constant regions annealed to DNA blockers; guide miR-122 5' phosphate
On to B2, for which the values for the binding signal with AGO2 L192P, with AGO2 A367P and in the assay with AGO2 T357M were 0.343 fold enrichment over input, 0.122 fold enrichment over input and 0.425 fold enrichment over input, respectively.

B3: GCGCTTTG (ssRNA)
RNA 1: GAGUUCUACAGUCCGACGAUCCCAACGCGCUUUGCACCUGGAAUUCUCGGGUGCCAA
RNA 2: UGGAGUGUGACAAUGGUGUUUG
DNA 1: GATCGTCGGACTGTAGAACTC
DNA 2: TTGGCACCCGAGAATTCCA
modifications: constant regions annealed to DNA blockers; guide miR-122 5' phosphate
As for B3, the binding signal with AGO2 L192P is 0.333 fold enrichment over input; with AGO2 A367P, 0.137 fold enrichment over input; with AGO2 T357M, 0.462 fold enrichment over input.

B4: GTGTCTTG (ssRNA)
RNA 1: GAGUUCUACAGUCCGACGAUCCCAACGUGUCUUGCACCUGGAAUUCUCGGGUGCCAA
RNA 2: UGGAGUGUGACAAUGGUGUUUG
DNA 1: GATCGTCGGACTGTAGAACTC
DNA 2: TTGGCACCCGAGAATTCCA
modifications: constant regions annealed to DNA blockers; guide miR-122 5' phosphate
Regarding B4, the binding signal with AGO2 L192P is 0.335 fold enrichment over input; in the assay with AGO2 A367P it was 0.131 fold enrichment over input; in the assay with AGO2 T357M, 0.447 fold enrichment over input.

B5: ACGTTTTG (ssRNA)
RNA 1: GAGUUCUACAGUCCGACGAUCCCAACACGUUUUGCACCUGGAAUUCUCGGGUGCCAA
RNA 2: UGGAGUGUGACAAUGGUGUUUG
DNA 1: GATCGTCGGACTGTAGAACTC
DNA 2: TTGGCACCCGAGAATTCCA
modifications: constant regions annealed to DNA blockers; guide miR-122 5' phosphate
For B5, the values for the binding signal with AGO2 L192P, with AGO2 A367P and in the assay with AGO2 T357M were 0.342 fold enrichment over input, 0.136 fold enrichment over input and 0.495 fold enrichment over input, respectively.

B6: GTGTCTCG (ssRNA)
RNA 1: GAGUUCUACAGUCCGACGAUCCCAACGUGUCUCGCACCUGGAAUUCUCGGGUGCCAA
RNA 2: UGGAGUGUGACAAUGGUGUUUG
DNA 1: GATCGTCGGACTGTAGAACTC
DNA 2: TTGGCACCCGAGAATTCCA
modifications: constant regions annealed to DNA blockers; guide miR-122 5' phosphate
For B6, the binding signal with AGO2 L192P is 0.345 fold enrichment over input; with AGO2 A367P, 0.125 fold enrichment over input; with AGO2 T357M it was 0.468 fold enrichment over input.

B7: GTGTTTTG (ssRNA)
RNA 1: GAGUUCUACAGUCCGACGAUCCCAACGUGUUUUGCACCUGGAAUUCUCGGGUGCCAA
RNA 2: UGGAGUGUGACAAUGGUGUUUG
DNA 1: GATCGTCGGACTGTAGAACTC
DNA 2: TTGGCACCCGAGAATTCCA
modifications: constant regions annealed to DNA blockers; guide miR-122 5' phosphate
Turning to B7, the binding signal in the assay with AGO2 L192P was 0.344 fold enrichment over input; with AGO2 A367P it was 0.129 fold enrichment over input; with AGO2 T357M it was 0.483 fold enrichment over input.

B8: GTACCTTG (ssRNA)
RNA 1: GAGUUCUACAGUCCGACGAUCCCAACGUACCUUGCACCUGGAAUUCUCGGGUGCCAA
RNA 2: UGGAGUGUGACAAUGGUGUUUG
DNA 1: GATCGTCGGACTGTAGAACTC
DNA 2: TTGGCACCCGAGAATTCCA
modifications: constant regions annealed to DNA blockers; guide miR-122 5' phosphate
With B8, the binding signal is 0.347 fold enrichment over input in the assay with AGO2 L192P, 0.128 fold enrichment over input with AGO2 A367P and 0.482 fold enrichment over input in the assay with AGO2 T357M.

B9: ACGTTCTG (ssRNA)
RNA 1: GAGUUCUACAGUCCGACGAUCCCAACACGUUCUGCACCUGGAAUUCUCGGGUGCCAA
RNA 2: UGGAGUGUGACAAUGGUGUUUG
DNA 1: GATCGTCGGACTGTAGAACTC
DNA 2: TTGGCACCCGAGAATTCCA
modifications: constant regions annealed to DNA blockers; guide miR-122 5' phosphate
In the case of B9, the binding signal in the assay with AGO2 L192P is 0.334 fold enrichment over input; with AGO2 A367P, 0.128 fold enrichment over input; with AGO2 T357M, 0.445 fold enrichment over input.

B10: GTATCTTG (ssRNA)
RNA 1: GAGUUCUACAGUCCGACGAUCCCAACGUAUCUUGCACCUGGAAUUCUCGGGUGCCAA
RNA 2: UGGAGUGUGACAAUGGUGUUUG
DNA 1: GATCGTCGGACTGTAGAACTC
DNA 2: TTGGCACCCGAGAATTCCA
modifications: constant regions annealed to DNA blockers; guide miR-122 5' phosphate
For B10, the values for the binding signal with AGO2 L192P, with AGO2 A367P and with AGO2 T357M were 0.32 fold enrichment over input, 0.127 fold enrichment over input and 0.448 fold enrichment over input, respectively.

B11: ATGTTTCG (ssRNA)
RNA 1: GAGUUCUACAGUCCGACGAUCCCAACAUGUUUCGCACCUGGAAUUCUCGGGUGCCAA
RNA 2: UGGAGUGUGACAAUGGUGUUUG
DNA 1: GATCGTCGGACTGTAGAACTC
DNA 2: TTGGCACCCGAGAATTCCA
modifications: constant regions annealed to DNA blockers; guide miR-122 5' phosphate
Regarding B11, the figures for the binding signal with AGO2 L192P, with AGO2 A367P and in the assay with AGO2 T357M were 0.353 fold enrichment over input, 0.123 fold enrichment over input and 0.462 fold enrichment over input, respectively.

B12: GTACTCTA (ssRNA)
RNA 1: GAGUUCUACAGUCCGACGAUCCCAACGUACUCUACACCUGGAAUUCUCGGGUGCCAA
RNA 2: UGGAGUGUGACAAUGGUGUUUG
DNA 1: GATCGTCGGACTGTAGAACTC
DNA 2: TTGGCACCCGAGAATTCCA
modifications: constant regions annealed to DNA blockers; guide miR-122 5' phosphate
In the case of B12, the binding signal is 0.425 fold enrichment over input with AGO2 L192P, 0.181 fold enrichment over input with AGO2 A367P and 0.539 fold enrichment over input in the assay with AGO2 T357M.
